Assay outcomes: PubChem BioAssay, National Center for Advancing Translational Sciences (NCATS)
RE007 growth inh: qHTS Assay for Inhibitors of the HIV-1 protein Vpr. Potency, µM (doses to about 92.2 µM), for inactives: at the highest dose activity change, negative = less growth, actives largely listed as inhibitors. S. pombe RE007 Vpr strain, BacTiter-Glo ATP luminescence, 24 h. 0.21% of 360,000 active; active = well fitted falling curve with a large enough effect; inconclusive = small, poorly fitted or top-dose-only effect; inactive = no such curve, though single readings can be large or run the other way; also: potency is read from the fitted curve at half-maximal effect; % is scaled to controls: 0 for no effect and ±100 for the full control effect; nearly all actives have a fitted effect of over 50% in size
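Fission yeast RE007 carrying one integrated HIV-1 vpr copy, seeded at OD 0.01 in PMG+AL medium with 23 nL pinned compound. Grown 24 h at 30 degrees; viability read by BacTiter-Glo luminescence after 5 min.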
NS1 inh: qHTS Assay for Inhibitors of Influenza NS1 Protein Function; Potency, µM (highest dose often 46.1 µM), inactives show top-dose activity, positive = more growth; 0.4% of 270,000 active; also: potency is read from the fitted curve at half-maximal effect; actives are rising curves; nearly all actives have a fitted effect of over 50% in size
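In this qHTS, NS1 from influenza A is expressed in budding yeast, where it slows growth. Cells are switched from glucose to 2% galactose medium (pH 6.0, -URA), treated with compound, and growth recovery is read at OD600.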
LmPK inh: qHTS Assay for Inhibitors of Leishmania Mexicana Pyruvate Kinase (LmPK). Potency, µM (series often up to 57.5 µM), for inactives: at the highest dose activity change, negative = inhibition, hits mostly inhibitors. purified LmPK, Kinase-Glo ATP luminescence, 1 h. 0.37% of 290,000 active. AID 1721, 2009; active = well fitted curve in the direction sought with a large enough effect; inconclusive = small, poorly fitted or top-dose-only effect, or another doubt; inactive = no such curve, though single readings can be large; an effect the other way counts as inactive or inconclusive; also: potency is read from the fitted curve at half-maximal effect; % is scaled to controls: 0 for no effect and ±100 for the full control effect
Target sequence (Q27686 whole entry, looked up): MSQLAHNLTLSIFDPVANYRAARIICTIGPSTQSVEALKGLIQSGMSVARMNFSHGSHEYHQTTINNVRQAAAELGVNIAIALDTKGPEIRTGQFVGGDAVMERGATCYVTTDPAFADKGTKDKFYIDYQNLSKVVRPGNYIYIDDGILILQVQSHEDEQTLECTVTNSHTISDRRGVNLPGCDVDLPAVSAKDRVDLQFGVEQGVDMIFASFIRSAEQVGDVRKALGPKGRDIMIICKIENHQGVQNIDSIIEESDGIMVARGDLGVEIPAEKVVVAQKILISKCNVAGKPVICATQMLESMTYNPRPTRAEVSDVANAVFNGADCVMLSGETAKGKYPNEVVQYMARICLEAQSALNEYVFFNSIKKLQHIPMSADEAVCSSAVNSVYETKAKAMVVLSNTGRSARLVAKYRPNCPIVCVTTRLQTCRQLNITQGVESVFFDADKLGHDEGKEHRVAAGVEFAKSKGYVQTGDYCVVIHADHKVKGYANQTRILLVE
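In 50 mM imidazole pH 7.2 with 7 mM MgCl2, LmPK (0.1 nM) turned over PEP (0.5 mM) and ADP (0.1 mM) for 1 h at room temperature. Luciferase read-out of ATP.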
TbPYK inhibitor: qHTS of Trypanosoma Brucei Inhibitors | pyruvate kinase (Trypanosoma brucei), Q57TT1 | TbPYK enzyme, Kinase-Glo Plus ATP luminescence, 45 min | Potency, µM (doses to about 76.8 µM), for inactives: at the highest dose activity, negative = inhibition, actives largely listed as inhibitors | 0.12% of 410,000 active | AID 624173, 2012; active = well fitted curve in the direction sought with a large enough effect; inconclusive = small, poorly fitted or top-dose-only effect, or another doubt; inactive = no such curve, though single readings can be large; an effect the other way counts as inactive or inconclusive; also: potency is read from the fitted curve at half-maximal effect; % is scaled to controls: 0 for no effect and ±100 for the full control effect; nearly all actives have a fitted effect of over 50% in size
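In this concentration-response screen, enzyme-free wells defined baseline while DMSO plates tracked drift. Each reaction combined TbPYK, substrate, compound and 130 uM ADP for 45 min at room temperature. Kinase-Glo Plus luminescence gave the signal.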
Flu NS1 inh: Assay for Inhibitors of Influenza NS1 Protein Function: Hit Validation | shares compounds with NS1 inh | influenza NS1 function cell assay, 15-point titration | activity change, negative = inhibition, % at 32.9 µM | 1,400 tested, under 10 active | AID 492980, 2010; also: 0% is about no effect
Flu PR8 replic: Assay for Inhibitors of Influenza NS1 Protein Function: Influenza virus replication assay in MDCK cells infected with virus A/PR/8/34. shares compounds with NS1 inh. MDCK infected influenza A/PR/8/34, virus titer TCID50; hits give low values. virus titer (log TCID50), log10 TCID50 at 5 µM. 30% of 95 active. AID 504647, 2011; call rule not given here
* hit, by the source's call. An excerpt weighted towards active compounds, which were near 0.77% of everything screened. Unless noted, calls follow the shape of the full dose curve.

CCCCc1n[nH]c(=S)n1Cc1ccccc1 was read as RE007 growth inh 2%, NS1 inh 6%, LmPK inh 0% and TbPYK inhibitor inconclusive.
For Cc1n[nH]c(C)c1CCc1nc2c3ccccc3nc(SCC(N)=O)n2n1 the results were RE007 growth inh 23%, NS1 inh 3.2µM*, LmPK inh -2%, TbPYK inhibitor -4% and Flu NS1 inh -7.
Screening CC(Nc1nc(-c2cccc(Br)c2)cs1)c1nc2cc(Cl)c(N3CCCCC3)cc2n1CCOCCO (stereo not drawn) returned RE007 growth inh 6%, NS1 inh 10µM*, LmPK inh -1%, TbPYK inhibitor 2% and Flu NS1 inh -9.
CN(C)c1ccc(C(CNC(=O)c2ccccc2)c2c[nH]c3ccccc23)cc1 (stereo not drawn) was read as RE007 growth inh -10%, NS1 inh 13µM*, LmPK inh 2%, TbPYK inhibitor -4% and Flu NS1 inh inconclusive.
Screening CC1(C)CC(=O)c2cc(-c3nc(-c4ccc(F)cc4)cs3)c(=O)[nH]c2C1 returned TbPYK inhibitor -1%.
`CC(NC(CCc1ccccc1)C(=O)O)C(=O)N1CCCC1C(=O)O` (stereo not drawn) gave TbPYK inhibitor -7%.
`Nc1ccc2nc(-c3ccc(O)cc3)sc2c1` gave TbPYK inhibitor -21%.
For COc1ccc(OC)c(NC(=O)COC(=O)CCC2CCCC2)c1 the results were RE007 growth inh -6% and TbPYK inhibitor 0%.
`CC(O)C1C=CC=CC(=O)OC2CC3OC4C5OC5(C)CCC4(COC(=O)C4OC4(C)C(O)CO1)C2(C)C31CO1` (stereo not drawn) gave RE007 growth inh 0% and TbPYK inhibitor -2%.
For O=C(/C=C/c1ccc(Br)cc1)c1ccc(NC2=NCCCS2)cc1 the results were RE007 growth inh -17%, NS1 inh inconclusive, LmPK inh -4%, TbPYK inhibitor 3% and Flu NS1 inh inconclusive.
Screening COc1ccc(/C=C2/C(=O)NC(=O)N(c3ccccc3)C2=O)cc1CN1C(=O)c2ccccc2C1=O returned RE007 growth inh -3%, NS1 inh -3%, LmPK inh 0% and TbPYK inhibitor inconclusive.
`O=C(CCCOc1ccc(Cl)cc1)N1CCOCC1` gave RE007 growth inh 1%, NS1 inh 11µM*, LmPK inh -2%, TbPYK inhibitor -9% and Flu NS1 inh -21.
Screening COc1ccc(C2Nc3ccccc3C(=O)N2Cc2ccco2)cc1COc1ccc(NC(C)=O)cc1 (stereo not drawn) returned RE007 growth inh 27%, NS1 inh 13µM*, LmPK inh 5%, TbPYK inhibitor -8% and Flu NS1 inh 10.
`O=C1[C@@H]2[C@@H](C(=O)N1c1ccc(OCc3ccccc3)cc1)[C@@H]1c3ccccc3[C@@H]2[n+]2ccccc21` gave NS1 inh 10%.
For O=c1c2ccccc2nc(/C=C/c2ccc(O)c(O)c2)n1-c1ccccc1 the results were RE007 growth inh -1%, NS1 inh 13%, LmPK inh inconclusive and TbPYK inhibitor -8%.
Screening CCOC(=O)/C=C1\NC(C)(C)Cc2cc(OC)c(O)cc21 returned RE007 growth inh -1%, NS1 inh inconclusive, LmPK inh 1%, TbPYK inhibitor -4% and Flu NS1 inh 20.
COc1ccc(OC)c(NC(=O)c2ccccc2NS(=O)(=O)c2cccc3cccnc23)c1 was read as RE007 growth inh 3%, NS1 inh 14µM*, LmPK inh 5%, TbPYK inhibitor -2% and Flu NS1 inh 6.
O=C(NCCCN1CCCCC1)c1cc(Sc2ccc(Cl)cc2)nc2ccccc12 was read as TbPYK inhibitor 5%.
